Screening results as filed in PubChem.
PTPN22 inh 2 = inhibitors of human LYP (PTPN22) phosphatase; Q9Y2R2; recombinant LYP catalytic domain, DiFMUP fluorescence; inhibition, % at 2 µM; 96,000 compounds, 0.21% hits; AID 640;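 active = inhibition at 2 µM at or above a set limit, the screen mean plus 3 SD, cut at about 24% in these data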
Target sequence (Q9Y2R2 whole entry, looked up, the tested form may be a part): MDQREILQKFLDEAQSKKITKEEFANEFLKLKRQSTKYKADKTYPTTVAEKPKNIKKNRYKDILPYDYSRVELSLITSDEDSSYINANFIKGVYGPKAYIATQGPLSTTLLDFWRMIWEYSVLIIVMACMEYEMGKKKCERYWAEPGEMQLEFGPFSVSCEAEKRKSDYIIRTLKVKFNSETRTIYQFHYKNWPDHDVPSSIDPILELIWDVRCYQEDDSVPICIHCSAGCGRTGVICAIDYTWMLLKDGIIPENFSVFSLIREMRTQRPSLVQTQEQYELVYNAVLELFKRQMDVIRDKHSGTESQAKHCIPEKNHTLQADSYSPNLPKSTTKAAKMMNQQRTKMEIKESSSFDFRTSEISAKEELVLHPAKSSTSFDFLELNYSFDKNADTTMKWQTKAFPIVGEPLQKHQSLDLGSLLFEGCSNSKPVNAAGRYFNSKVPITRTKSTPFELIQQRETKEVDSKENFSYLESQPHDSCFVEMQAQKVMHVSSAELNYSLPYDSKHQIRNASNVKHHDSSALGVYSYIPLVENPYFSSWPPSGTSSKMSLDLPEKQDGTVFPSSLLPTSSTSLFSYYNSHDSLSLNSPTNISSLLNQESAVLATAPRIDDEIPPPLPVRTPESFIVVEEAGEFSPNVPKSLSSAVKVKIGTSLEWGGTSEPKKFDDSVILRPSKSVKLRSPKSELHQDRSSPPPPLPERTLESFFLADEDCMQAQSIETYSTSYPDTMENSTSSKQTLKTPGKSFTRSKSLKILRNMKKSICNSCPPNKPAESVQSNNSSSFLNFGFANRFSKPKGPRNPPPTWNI
LYP act = increases human PTPN22 phosphatase activity; recombinant LYP, DiFMUP fluorescence; 0 = plate median, 100 = signal doubled; activation, % at 2 µM; 96,000 compounds, 0.11% hits; AID 697;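 active = activation at 2 µM above a set limit, the mean plus 5 SD, cut at about 37% in these data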
Measles CPE = protection of cells from measles virus; Measles virus-infected cells, CPE protection, absorbance; 140,000 compounds, 1.5% hits; AID 841; protection (pct of control), % at 4 µM; in the data active = protection mostly above about 24%, no sharp cut-off; inactive = mostly below about 26%
Numbers stand for hits; – = inactive; · = no result shown. Sampled rows, rich in hits. Any-hit rate of the full collection: about 1.7%.

SMILES	PTPN22 inh 2	LYP act	Measles CPE
Cc1ccc(N2C(=O)CC(NNc3nc4ccccc4s3)C2=O)cc1 (stereo not given)	·	·	47.8
CCOc1ccc(Nc2nc3cc(S(=O)(=O)N(CC)CC)ccc3o2)cc1	–	–	–
CCOC(=O)CP(=O)(c1ccccc1)c1ccccc1	–	–	–
CSc1ncc(Cl)c(C(=O)Nc2nnc(SC/C=C/c3ccccc3)s2)n1	–	–	51
CC1Nc2nc(NC(=O)C(C)(C)C)[nH]c(=O)c2N(C)C1C (stereo not given)	·	·	73
O=C(CSc1nnc(-c2cccnc2)o1)Oc1ccccc1	–	–	43.9
Cc1ccc(C(=O)CC(=O)COc2ccc(Cl)cc2)cc1	·	·	–
COc1ccc(N/C(=C(/C(Cl)=C(Cl)Cl)[N+](=O)[O-])n2nnc3ccccc32)cc1OC	–	–	52
O=C(c1ccccc1)c1cc([N+](=O)[O-])ccc1N1CCOCC1	·	·	–
O=C(C1Cc2ccccc2CN1S(=O)(=O)c1ccc(F)cc1)N1CCOCC1 (stereo not given)	–	–	–
CCOC(=O)CSc1nc2cc(C(=O)N3CCCC3)ccc2c(=O)n1Cc1ccccc1	–	–	25
COc1ccc(NC(=O)N2CCCCC2c2cccnc2)cc1 (stereo not given)	·	·	–
O=C(NCCc1ccccc1)C(=O)NCC1(c2ccccc2)CCCC1	–	–	–
CC(C(=O)c1ccc(Br)cc1)[n+]1cccc(NC(=O)c2ccccc2)c1 (stereo not given)	·	·	–
COc1ccc(C(C)=O)cc1COC(=O)c1ccc(S(=O)(=O)N2CCOCC2)cc1	·	·	–
Cc1ccc(N2CCN(C(=O)c3ccccc3)CC2)c(C)c1	–	–	–
COc1cccc(C(=O)NC(=S)Nc2cccnc2)c1	·	·	–
COc1cc(CN2CCC(C(=O)N3CCN(c4ccccc4F)CC3)CC2)cc(OC)c1O	–	–	51
C=CCN1C(=O)C(C)(C)N(C(C)=O)c2ccccc21	·	·	20.4
CCC(=O)Nc1cccc(-c2cnc3ccccc3n2)c1	–	–	40
O=C(COC(=O)c1n[nH]c2ccccc12)Nc1ccc(S(=O)(=O)N2CCCC2)cc1	–	–	70.6
COc1ccc(CNC(=O)COC(=O)c2ccc3c(c2)OCCO3)cc1	·	·	–
CC(C)Cc1c(O)nc(SCCN2CCOCC2)[nH]c1=O	–	–	72
COc1cc(/C=N/OCC(=O)Nc2ccc(OC(F)F)cc2)ccc1OCc1ccccc1	·	·	–
CCOC(=O)C1Cc2c([nH]c3ccccc23)CN1 (stereo not given)	–	–	42
SMILES	PTPN22 inh 2	LYP act	Measles CPE
O=C(Nc1ccc(F)cc1)c1ccccc1	–	–	–
CCc1cc(C=C(Cl)Cl)oc(=O)c1C	–	–	56.2
O=C(Nc1ccc(Cl)cc1)OC(CN1CCCCC1)C(F)(F)F (stereo not given)	–	–	–
Cc1ccccc1N=C(NOCc1ccccc1)c1nonc1N	–	–	–
CCOC(=O)c1cc2c3ccccc3n(CC)c2nc1N	–	–	–
CCC(Sc1nc2c(cnn2-c2ccccc2)c(=O)[nH]1)C(=O)OC (stereo not given)	–	–	–
CC(/C=N/NC(=O)Cc1cccs1)=C\c1ccccc1	·	·	–
Cc1ccccc1OCC(=O)OC1CCN(C)CC1	–	–	–
COc1ccccc1-c1cc(C(=O)NCCc2ccccc2)no1	–	–	–
CN(C)CC(O)COc1cccc(OCC(O)CN(C)C)c1 (stereo not given)	–	–	–
Cc1cc(C(=O)NP(=O)(N2CCOCC2)N2CCOCC2)c(C)n1-c1ccc(N(C)C)cc1	·	·	–
CCOC(=O)N1CCN(C(=O)/C(=C/c2ccc(OC)cc2)NC(=O)c2ccccc2)CC1	–	–	–
COc1cc(/C=N/NC(=O)CCN2CCN(C(c3ccccc3)c3ccccc3)CC2)ccc1O	·	·	28.0
CCOc1cc(CNc2ccc(OC)cc2)cc(Br)c1OCC(=O)NC(C)(C)C	–	–	–
Cc1cc(NC(=O)c2cc(CC(C)C)on2)no1	·	·	–
NC(=O)CC(NC(=O)OCc1ccccc1)C(=O)O (stereo not given)	–	–	–
Cc1ccc(NS(=O)(=O)c2ccc(CCC(=O)NCCCOC(C)C)cc2)cc1	·	·	25
CCOC(=O)/C=C/C(=O)N1CCc2ccccc21	–	–	24.9
O=C(CNC(=O)c1ccccc1F)OC(C(=O)Nc1cc(C(F)(F)F)ccc1Cl)c1ccccc1 (stereo not given)	–	–	–
O=c1nc2ccccc2c(NS(=O)(=O)c2ccccc2)n1-c1ccccc1	–	–	–
Cc1cc2cc(CNC(=O)c3ccc(S(=O)(=O)N4CCCCC4)cc3)ccc2[nH]1	–	–	35
COc1ccc(-n2c(CNC(=O)c3ccc(S(=O)(=O)N4CCCC4)cc3)n[nH]c2=S)cc1	–	–	–
CCN1CCN(C(=O)CN(C)S(=O)(=O)c2ccc(Cl)cc2)CC1	–	–	–
COc1cccc(Nc2nc(CN3CCOCC3)nc3sc4c(c23)CCCC4)c1	·	·	–
CCOc1cc(C(=O)Nc2ccc(C)cc2C)ccc1OCC(=O)N1CCCCC1	·	·	–
